# Screening results: PubChem, several laboratories
# PABP1 MLLE inh: inhibitors of microRNA-mediated deadenylation, human PABP1 MLLE binding; 0.36% of 360,000 active; inhibition, % at 20 µM; GST-MLLE / FITC-PAM2 fluorescence polarization; AID 588489; P11940; in the data active = inhibition above about 35%, passing the limit was not always enough;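 note: plate controls were DMSO wells with GST-MLLE for no effect and wells lacking GST-MLLE protein for full effect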
# SUMO HTRF inh: blocks human SUMOylation mediated by UBC9; P63279; 0.36% of 290,000 active; AID 2006; inhibition, % at 35 µM; HTRF SUMOylation assay, SAE1/SAE2 + UBC9, in vitro; in the data active = inhibition above about 50%, passing the limit was not always enough; inconclusive = no clear call, values can overlap the other calls
# Target sequence (P63279 whole entry, looked up): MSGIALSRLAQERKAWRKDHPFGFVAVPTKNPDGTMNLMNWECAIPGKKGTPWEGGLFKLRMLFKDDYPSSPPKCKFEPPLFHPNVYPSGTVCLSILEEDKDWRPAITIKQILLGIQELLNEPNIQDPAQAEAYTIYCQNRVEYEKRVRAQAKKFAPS
# ALR H2O2 inh: inhibitors of human sulfhydryl oxidase ALR | P55789 | purified ALR, DTT oxidation, H2O2 HRP-luminol luminescence | inhibition, % (test concentration not listed) | 3.8% of 290,000 active | AID 485317;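 active = mean replicate inhibition above about 79%, with every replicate also reaching it, limit read from the data; inconclusive = only one of the two criteria met; inactive = mean below limit and not every replicate reaching it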
# Target sequence (P55789 whole entry, looked up): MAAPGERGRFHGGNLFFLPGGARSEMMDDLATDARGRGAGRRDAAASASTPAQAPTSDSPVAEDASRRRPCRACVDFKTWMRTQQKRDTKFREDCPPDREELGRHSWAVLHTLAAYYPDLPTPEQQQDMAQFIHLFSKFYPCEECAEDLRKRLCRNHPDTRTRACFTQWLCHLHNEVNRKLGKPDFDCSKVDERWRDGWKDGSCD
# Efflux pump mplx: inhibitors of Candida antifungal efflux pumps expressed in yeast; S. cerevisiae Candida pump triplex, Nile Red efflux; inhibition, % at 10 µM; 0.44% of 330,000 active; AID 485275;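 active = plate passing quality check with inhibition over a set limit, or well fluorescence over plate mean plus 4 SD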;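 note: Nile Red retained in pooled yeast measured as flow cytometry median fluorescence; 0% = buffer negative control and 100% = Enniatin B positive control; higher means more Nile Red kept so more efflux inhibition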
# eIF4H FP inh: inhibitors of RNA binding by human eIF4H; Q15056; eIF4H fluorescence polarization binding assay; inhibition, % at 35 µM; 0.94% of 290,000 active;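 note: calls also rest on retests at 20 µM and on dose response follow-up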
# PABP FP inh: blocks human PABP binding to poly(A) RNA. P11940. AID 2014. 1% of 290,000 active. inhibition, % at 35 µM. fluorescence polarization;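 note: calls also rest on retests at 20 µM and on dose response follow-up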
# An asterisk follows results filed as active; i = inactive; ? = inconclusive; . = no result given. Compounds with a hit are over-represented: about 4.7% of the library has one in this group of screens. Unless noted, the rule behind the calls is not given here.
SMILES,PABP1 MLLE inh,SUMO HTRF inh,ALR H2O2 inh,Efflux pump mplx,eIF4H FP inh,PABP FP inh
Cc1nc(SCc2ccccc2)c([N+](=O)[O-])[nH]1,-4,10,.,0,-6,-4
Cc1ccc(NC(=O)CSc2nc(=O)n(CCCN3CCOCC3)c3c2CCCC3)cc1,21,.,98*,0,.,.
CNC[C@H]1OCc2ccccc2-c2ccccc2C(=O)N([C@H](C)CO)C[C@H]1C,-4,.,.,.,.,.
CC(=O)N1CCc2cc(N=NC3=C(O)CCCC3=O)ccc21,-66,10,3,0,54*,1.4*
CCOc1ccc(C(=O)/C=C/c2ccc(OC)c(OC)c2)cc1,3,4,97*,0,-8,3
COc1cccc(NC(=O)N(C)C[C@H]2Oc3cc(Br)ccc3S(=O)(=O)N([C@H](C)CO)C[C@H]2C)c1,24,.,.,.,.,.
CC(=O)Nc1ccc(S(=O)(=O)N2CCC(N3CCCCC3)CC2)cc1,-9,13,3,2,-1,7
CCc1oc2ccccc2c1C(=O)c1cc(Br)c(O)c(Br)c1,6,23,98*,0,-2,14
COc1cc(/C=N/NC(=O)c2cccnc2)cc(Br)c1O,-2,8,81*,0,5,23
CN1CCN(CCNC(=O)c2ccc(CS(=O)c3ccc(Br)cc3)o2)CC1 (stereo not given),0,.,.,.,.,.
C=C(c1ccc(O)cc1)c1ccc(O)cc1,4,-11,98*,0,101,-3
Cc1cc(N2C(=O)C(O)=C(C(=O)c3cc4ccccc4o3)C2c2ccc(OC(C)C)cc2)no1 (stereo not given),8,-12,96*,0,9,2
CCNCc1ccccc1OCc1ccccc1,-8,5,9,0,9,-3
O=C(NCc1ccccc1)c1cc(C2CCCCN2C(=O)c2ccc(Cl)cc2)on1 (stereo not given),18,.,.,.,.,.
O=c1c2cc(N3CCOCC3)ccc2[nH]c(=S)n1CCCN1CCCC1,-33,42,-19,0,9,-8
Cn1c(N)c(S(=O)(=O)N2CCN(c3ccccc3F)CC2)c(=O)n(C)c1=O,-4,13,-4,0,-3,13
Cn1c(-c2ccc(F)cc2)cnc1SCC(=O)Nc1ccccc1,6,-2,1,0,-1,8
CCc1ccc(-c2nc(CSCC(=O)NC3CC3)c(C)o2)cc1,10,9,70,0,-6,0
COc1ccccc1C(=O)NCCC(=O)N(C)CC(=O)Nc1ccc(N2CCOCC2)cc1,18,.,99*,0,.,.
Cc1ccc2nc3c(cc(C#N)c(=O)n3CC3CCCO3)c(=O)n2c1 (stereo not given),.,43,.,.,32*,57*
CC(C)(C)c1ccc(OCC(=O)N/N=C/C2CC=CCC2)cc1 (stereo not given),2,-8,.,0,-5,7
O=C1CCC[C@@H]2[C@H]3CCC[N+]4([O-])CCC[C@@H](CN12)[C@@H]34 (stereo not given in full),-8,8,-7,0,0,3
COc1ccc(C2=NC(=O)NC2c2ccc(OC)cc2)cc1 (stereo not given),3,8,2,0,-7,-1
CCn1c(SCC(=O)Nc2ccc(C)cc2)nc2sc3c(c2c1=O)CCN(C)C3,8,-8,99*,0,-15,-2
CC1(C)CC(=O)C(=Cc2cn(CCC#N)nc2-c2ccc(F)cc2)C(=O)C1,17,12,95*,0,-5,-17
SMILES,PABP1 MLLE inh,SUMO HTRF inh,ALR H2O2 inh,Efflux pump mplx,eIF4H FP inh,PABP FP inh
Cc1ccc(C(=O)c2c(C)oc3c2C(=O)C(=O)c2ccccc2-3)cc1,7,92*,3,0,-6,9
C=CCNc1nc(NCCOc2ccccc2Cl)c2sc(-c3ccccc3)cc2n1,-4,.,.,.,.,.
COc1ccc(CC(=O)OCC(=O)NC2CCCC(C)C2C)cc1 (stereo not given),-2,.,1,0,.,.
CC(=O)Nc1ccc2[nH]c3ccccc3c2c1,-8,14,6,0,99*,73*
O=C1c2ccccc2NC(c2ccc(O)c(O)c2)N1c1ccccc1Cl (stereo not given),-19,6,100*,0,-15,-14
CCC(=O)Nc1ccc2nc3c(=O)[nH]c(=S)[nH]c3nc2c1,38,26,2,0,112*,98*
O=C1CCC/C(=N/NC(=O)c2cc(NS(=O)(=O)c3cccs3)cc(NS(=O)(=O)c3cccs3)c2)C1,-8,8,44,0,8,5
CCOC(=O)c1ccc(NC(=O)CSc2nc3sc(C(=O)O)c(C)c3c(=O)[nH]2)cc1,-1,-3,98*,0,-2,-12
Cc1ccc(S(=O)(=O)N(C)C)cc1NC(=O)COC(=O)C1CC1,13,.,.,0,.,.
C/C(=N\NC(=O)c1cccc(F)c1)c1ccc(NC(=O)Cc2ccccc2)cc1,-1,2,-2,0,3,7
CN(Cc1ccccc1)C(=O)c1[nH]cnc1C(=O)N[C@@H](CCCCNC(=O)OC(C)(C)C)C(=O)OC(C)(C)C,3,-23,-19,.,84*,5.1*
CCOC(=O)C(CC)Sc1nc2c(c(=O)[nH]c(=O)n2C)n1CCc1ccccc1 (stereo not given),40*,-1,-17,0,1,-10
N#Cc1c(-c2ccco2)cc(-c2cccnc2)nc1N,-13,57,-31,0,96*,110*
COc1ccc(-c2nc(NC(=O)Cn3cnnn3)sc2C)cc1,-3,-6,.,0,-2,7
O=C(Cn1nnc(-c2ccc(Cl)cc2)n1)NCc1ccco1,-4,13,.,0,58,1
CCN(CC)c1ccc(C(=O)O)cc1,4,1,37,0,-13,6
Nc1ccccc1Sc1c[nH]c2ccccc12,10,-12,99*,1,-11,1
N/C(=N\OC(=O)c1ccc(Cl)cc1)c1ccc(Cl)cc1,5,6,-1,0,2,-17
O=C1CCCC(=O)C1CS(=O)(=O)c1ccccc1,52*,7,12,0,-8,7
N#Cc1cccn1-c1nccs1,2,3,4,0,9,-10
CCN(CC)CCCCNc1ncc2cc(-c3cc(OC)cc(OC)c3)c(NC(=O)NC(C)(C)C)nc2n1,-6,-3,-12,0,-11,-3
Cc1nc(C(F)(F)F)c(C(=O)O)cc1-c1nc(-c2ccccc2)cs1,-2,4,95*,0,7,13
COc1ccc(OC)c(CNc2ccc3c(c2)nc(C)n3C)c1,3,3,85*,0,76,-10
Nc1c(C(=O)C2CC2)sc2nc(-c3cccs3)cc(C(F)(F)F)c12,i,29,30,0,94*,108
